Test results as given in PubChem BioAssay (NCI).
The panel holds about 79,000 compounds, 15% with a hit somewhere; the sample as a whole holds those more often. The source made the active and inactive calls. Rule as the data show it: active = growth inhibition above about 70%; inactive = the rest.

Assay: NCI Yeast Anticancer Drug Screen. Data for the rad18 strain (AID 177)
Conditions: S. cerevisiae rad18 mutant growth inhibition; at 1.2 µM; hits give high values
In short: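 DNA-repair-defective yeast; compound treatment; growth inhibition scored against vehicle.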

Compound	growth inhibition
COc1ccc(/C=C2\CCc3ccccc3C2=O)cc1OC	-20% (inactive)
O=Cc1ccccc1B(O)O	1% (inactive)
CC(=O)CC[N+](C)(C)C	-20% (inactive)
O=C(O)[C@H]1[C@@H](C2CCCCC2)O[C@@H](C2CCCCC2)O[C@H]1C(F)(F)F	-6% (inactive)
CN(NC(=O)/C(=C/C=C/c1ccccc1)NC(=O)c1ccccc1)C1=C(Cl)C(=O)[N+](c2ccccc2)=CC1	1% (inactive)
CCCCOc1ccc(Nc2c3ccccc3nc3ccccc23)cc1	-9% (inactive)
N#C/C(=C1C=C/C(=N\O)C(Cl)=C\1)c1ccccc1	-1% (inactive)
COc1ccc(C(=O)OCCc2ccccc2)cc1	3% (inactive)
Cc1c2ccncc2c(C)c2c1oc1ccccc12	-2% (inactive)
CCCC#CCOC(=O)c1cc([N+](=O)[O-])cc([N+](=O)[O-])c1	4% (inactive)
Nc1nc(Nc2ccccc2)nc(Nc2ccccc2)n1	-1% (inactive)
COc1ccc(/C=C2\S/C(=N/Nc3nc(-c4ccccc4)cs3)NC2=O)cc1OC	35% (inactive)
CC(O)CN1C(=O)c2cccc3cc([N+](=O)[O-])cc(c23)C1=O (centres undefined)	-11% (inactive)
COC1=C(N=[N+]=[N-])C(=O)c2ncccc2C1=O	60% (inactive)
CCN(CC)c1ccc(N=Nc2cc(S(=O)(=O)O)ccc2O)c(O)c1	2% (inactive)
CN(C)CCNC(=O)c1cccc2nc3c(ccc4ccccc43)nc12	-2% (inactive)
O=S(=O)(CCC[C@H]1[C@@H](CCOCc2ccccc2)C2CCCN1O2)c1ccccc1 (some centres undefined)	2% (inactive)
CCC(C)/C(C)=N/NC(N)=O (centres undefined)	1% (inactive)
Nc1c([N+](=O)[O-])cc2c3c(cccc13)CC2	24% (inactive)
CC1=Cc2ccc(C)cc2C(=O)C1=O	25% (inactive)
C=Cc1c(C)c(O)cc2c1-c1ccc(O)c(C)c1CC2	-25% (inactive)
C[n+]1c(-c2ccc(NC(=O)c3ccc(C(=O)Nc4ccc(-c5cn6ccccc6[n+]5C)cc4)cc3)cc2)cn2ccccc21	4% (inactive)
CNC(=O)OCc1c(COC(=O)NC)c(C)n(-c2ccc(Cl)c(Cl)c2)c1C	-32% (inactive)
C[Si](C)(C)Cc1ccccc1C(=O)O	2% (inactive)
